test system: VDR:RXRa (NR concentration 270 nM, RXRa partner concentration 90 nM); test: PBM binding z-score (relative to random genomic background probes); higher = stronger binding; sequences stand for … in GC…GCGATTGACAGCGTAGAATGAAGG
Experimental: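 Protein-binding microarray (Agilent 4x180K custom design, double-stranded 60-nt probes: 5' GC cap, 34-nt variable region, 24-nt constant primer region; full probe sequence given). Purified or IVT nuclear receptor:RXRα heterodimers (3:1 NR:RXRα, mostly 270:90 nM) or homodimers were incubated for 1 h in PBS with 2% milk and no ligand, then detected with Alexa488 antibodies. Fluorescence from o1-orientation probes (~5 replicates averaged) was converted to z-scores against 500 random hg19 background probes. Variable regions are seed direct-repeat (DR0–DR5) sites, all their single-nucleotide variants and half-site ablations.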

Row | Sequence | PBM binding z-score
1 | ATATGTAGGTTACATCCGAGTCATTCAGGCTATG | 0.386
2 | CAAACTAGGTCACAGAGGTTAAAGTCCGTGCGTA | 6.72
3 | ACTAGTTGGTCACCTGAGGTCACACACAATTCGG | 5.23
4 | CGAACTAGGTCATCGAGGACAGTGAATACATTGA | 6.12
5 | CTATGTAGGTTAAGGGGGTCCTTCAGTTTGAAAG | 3.98
6 | ATACGTAGGTTACATCCGGGTCATTCAGGCTATG | 4.16
7 | ATCTGTAGGTTATCGGGTCATTCAGTTTGCGCAT | 5.17
8 | GATACAGGGTGAGCTAGAGGCCAGAGTATGGAAA | -0.523
9 | CCTAGTTGGCCAAGGTCACACACGCTATAGGTAC | 4.02
10 | CGAACTAGGTCAAAGGACACTGAAAGGCGACGTA | 1.74
11 | CTATGTAGGTTAAGGGGGTCTTTCAGTTTGAAAG | 3.93
12 | CGAACTAGGTCACCAGGACAGGGAAGAGGTTGGA | 1.91
13 | TCGAGTAGGTTACGGGGGCTTTCAGGGATGAAGA | 2.02
14 | CGAACTTGGTCAAAGGACAGTGAAAGGCGACGTA | -0.101
15 | CATACTAGGTCAAAGGTCAAAGTCGAGCCAACCA | 6.61
16 | CGTCCAAGGTCAACAGGTCAGTGAAAGCGACGTG | 5.16
17 | ATATGTAGGTTAGGCTCATTCAGAAAGTAGGGAA | -0.124
18 | TCATATAGGTAATCAGGTGAAAGTCCGTAAGTTA | 1.19
19 | CAAGCTAGGTCAAGAGGTCAAAGTCCGCTTCCCG | 5.9
20 | CTAACTAGGTCAAAGGACAGTGAAAGGCGACGTA | 1.3

Row | Sequence | PBM binding z-score
21 | AGTCGGAGGACAAAGGTCAGAGCTACGCCAGTGA | 3.28
22 | CGAACTAGGTGAAAGGACAGTGAAAGGCGACGTA | -0.353
23 | CAAACTAGGTCACCGGAAAGTCAAAGTCCGCATG | 2.61
24 | CAAACTAGGTCACCAGGACAGTGAAGAGGTTGGA | 2.3
25 | GACACAGGGTCAGCTAGAGGCCAGAGTATGGAAA | 3.19
26 | AGTCAAAGTTCAGGACGAGATAACGTAAAGCACG | 2.19
27 | TCTAGTTGGTCAAAGGCCACACACTCGAAATGCG | 1.04
28 | ATCGAAAGGTCGAAGGAGAGTATACCCACCCGAA | 2.23
29 | TCGAGTAGGTTACGGGGGCATTAAGGGATGAAGA | 3.4
30 | TCGGGTAGGTTACGGGGGCATTCAGGGATGAAGA | 4.77
31 | GATACAGGGTCAAGGCCAGAATACGCGTATTGAT | 4.05
32 | ACTAGTTGGTCAGCTGAGGTAACACACAATTCGG | 0.448
33 | CGAGCTAGGTCAAAGGACAGTGAAAGGCGACGTA | 0.97
34 | CTATGTAGGTTATGGGGGTCATTCAGTTTGAAAG | 7.53
35 | CTATGTAGATTAAGGGGGTCATTCAGTTTGAAAG | 6.53
36 | CCGACTGGGGCAAAGGTTACCATGCTCAGTACGA | 1.64
37 | CAAACTAGGTCAAAGGTCAAAATCGAGCCAACCA | 6.43
38 | CGAACTAGGTCAAAGGACAGGGAAAGGCGACGTA | 1.27
39 | ATATGTAGGTCATCGGGTCATTCAGTTTGCGCAT | 6.28
40 | CTCGAAAGGTCGAGCTCAGGTGAGTATACCAAAC | 2.71

— the supplement of paper PMC6555819
